Test results taken from PubChem BioAssay.
The list shows a part of the results. Unmarked numbers belong to inactive results. Activity calls are given as the source filed them. Rule as the data show it, unless noted: active = activation above about 20%; inactive = the rest.

Columns and labels:
[1] = target: Peroxisome proliferator-activated receptor gamma (Homo sapiens) (UniProt P37231); test: retested PPARg-SRC-2 recruitment enhancers – biochemical, HTS, confirmation (AID 1297; in the data active = activation above about 22%;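 also: 0% = vehicle alone and 100% = reference agonist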); settings: biochemical SRC-2 recruitment by PPARgamma; at 8 µM; hits give high values
[2] = target: Peroxisome proliferator-activated receptor gamma (Homo sapiens) (UniProt P37231); test: retest of SRC-1 recruitment enhancers for PPARgamma – biochemical, confirmation (AID 1300); settings: PPARgamma–SRC-1 coactivator recruitment biochemical assay; at 8 µM; hits give high values;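 also: 0% = vehicle wells and 100% = reference agonist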
[3] = target: Peroxisome proliferator-activated receptor gamma (Homo sapiens) + Nuclear receptor coactivator 3 (Homo sapiens) (UniProt P37231+Q9Y6Q9); test: agonists promoting SRC-3 binding to PPARgamma – biochemical, confirmation (AID 1301; in the data active = activation above about 24%;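 also: 0% = vehicle wells and 100% = reference agonist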); settings: biochemical PPARgamma-SRC-3 coactivator recruitment, agonist mode; at 8 µM; hits give high values
[4] = target: Oxysterols receptor LXR-beta (Homo sapiens) (UniProt P55055); test: nonspecific reporter activation via LXR – cell-based, luminescence, HEK293, H. contortus campaign, counter-screen for hcDAF-12 agonist project, confirmation (AID 743027;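 active = mean percent activation of the reporter above a cutoff set as the average over tested compounds plus their standard deviation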); settings: HEK293 Gal4-LXR tk-luc reporter, 24 h, at 6.8 µM, hits give high values, normalized: DMSO 0%, positive control 100%
[5] = tested on: Nuclear hormone receptor DAF-12 (Haemonchus contortus); test: hcDAF-12 luciferase reporter activation, retest – cell-based, luminescence, HEK293, lit1-tk-luc, triplicate, confirmation (AID 743032;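 active = mean activation across triplicate tests above the threshold derived from the earlier primary screen, cut at about 5.5% in these data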;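 also: 0% = DMSO only wells and 100% = 3 µM Δ7-dafachronic acid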); settings: HEK293 hcDAF-12 lit1-tk-luc reporter, at 6.8 µM, hits give high values, % of Δ7-dafachronic acid response
[6] = target: Photoreceptor-specific nuclear receptor (Homo sapiens) (UniProt Q9Y5X4); test: corepressor-releasing ligands of human NR2E3 – biochemical, TR-FRET, confirmation (AID 2379); settings: cell-free NR2E3 corepressor release, 5 h, at 3.98 µM, hits give high values
[7] = target: Peroxisome proliferator-activated receptor gamma (Homo sapiens) + Nuclear receptor corepressor 2 (Homo sapiens) (UniProt P37231+Q9Y618); test: agonists of PPARg-NCOR2 corepressor interaction, counter-screen for NR2E3 agonist project, biochemical, TR-FRET (AID 504787; in the data active = inhibition above about 20%;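 also: 0% = DMSO vehicle and 100% = wells without protein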); settings: TR-FRET PPARg-NCOR2 coregulator interaction, at 3.98 µM, hits give high values
[8] = target: Sphingosine 1-phosphate receptor 4 (Homo sapiens) (UniProt O95977); test: blockers of human S1P4 signalling – cell-based, confirmation (AID 1524; in the data active = inhibition above about 30%); settings: S1P4-expressing cell line, antagonist mode, reporter read-out; at 4.98 µM; hits give high values
[9] = target: Sphingosine 1-phosphate receptor 1 (Homo sapiens) (UniProt P21453); test: blockade of human S1P1 receptor – cell-based, counter-screen for S1P4 antagonist project (AID 1564; in the data active = inhibition above about 40%;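 also: receptor stimulated with S1P near its EC80; 0% = agonist stimulated wells and 100% = vehicle only wells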); settings: cell-based S1P1 antagonist counterscreen, at 4.98 µM, hits give high values
[10] = tested on: Fam108b (Abhd17b) serine hydrolase [Mus musculus]; test: inhibition of Fam108b (Abhd17b) hydrolase – biochemical, fluorescence polarization, triplicate, counter-screen for RBBP9 inhibitor project, confirmation (AID 1978;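 active = inhibition above a limit from the primary screen, the mean over all compounds plus 3 SD, cut at about 19% in these data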;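 also: 0% = median of active Fam108b wells and 100% = catalytically dead S170A mutant; inhibitors free the probe so polarization falls as inhibition rises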); settings: recombinant Fam108b, FP-Rh probe fluorescence polarization; at 9.51 µM; hits give high values
[11] = target: Bcl-2-like protein 1 (Homo sapiens) (UniProt Q07817); test: Bcl-xL BH3-peptide displacement, hit confirmation – biochemical, fluorescence polarization, counter-screen for MCL1 inhibitor project (AID 2166;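 active = inhibition above a cutoff equal to the mean inhibition of all tested compounds plus 3 SD, cut at about 30% in these data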); settings: GST-Bcl-xL / FITC-Bim BH3 peptide FP binding; at 10.9 µM; hits give high values
[12] = target: Induced myeloid leukemia cell differentiation protein Mcl-1 (Homo sapiens) (UniProt Q07820); test: MCL1-BIM peptide interaction disruptors – biochemical, fluorescence polarization, triplicate, confirmation (AID 2168;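 active = inhibition above the average of all tested compounds plus 3 SD, cut at about 40% in these data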;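 also: 0% = DMSO wells and 100% = unlabeled Bim-BH3 control peptide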); settings: GST-MCL1 / FITC-Bim-BH3 fluorescence polarization; at 10.9 µM; hits give high values
Sequence of Induced myeloid leukemia cell differentiation protein Mcl-1 (Homo sapiens) (Q07820 whole entry, looked up): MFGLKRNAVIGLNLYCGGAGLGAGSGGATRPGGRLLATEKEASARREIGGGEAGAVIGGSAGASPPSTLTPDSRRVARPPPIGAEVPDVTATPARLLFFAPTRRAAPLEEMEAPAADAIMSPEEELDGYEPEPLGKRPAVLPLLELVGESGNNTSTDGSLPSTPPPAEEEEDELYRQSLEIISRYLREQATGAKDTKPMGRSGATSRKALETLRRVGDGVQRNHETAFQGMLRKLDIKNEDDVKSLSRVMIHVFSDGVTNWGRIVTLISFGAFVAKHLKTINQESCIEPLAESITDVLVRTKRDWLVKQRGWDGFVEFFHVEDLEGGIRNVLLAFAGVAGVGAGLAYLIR

Sequence of Peroxisome proliferator-activated receptor gamma (Homo sapiens) (P37231 whole entry, looked up): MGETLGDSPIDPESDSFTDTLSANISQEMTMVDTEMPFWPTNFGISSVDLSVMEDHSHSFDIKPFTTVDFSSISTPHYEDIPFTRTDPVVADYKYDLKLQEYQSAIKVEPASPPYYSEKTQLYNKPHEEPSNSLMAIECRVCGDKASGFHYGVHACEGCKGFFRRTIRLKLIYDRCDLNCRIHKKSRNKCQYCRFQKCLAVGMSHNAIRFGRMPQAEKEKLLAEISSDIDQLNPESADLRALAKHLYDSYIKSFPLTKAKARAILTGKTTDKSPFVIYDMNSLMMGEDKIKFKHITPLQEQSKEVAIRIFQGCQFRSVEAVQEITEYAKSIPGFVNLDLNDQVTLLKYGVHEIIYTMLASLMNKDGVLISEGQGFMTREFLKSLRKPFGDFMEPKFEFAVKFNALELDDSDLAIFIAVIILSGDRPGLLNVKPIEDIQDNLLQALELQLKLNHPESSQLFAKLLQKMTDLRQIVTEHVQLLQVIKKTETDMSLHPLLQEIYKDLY
Sequence of Peroxisome proliferator-activated receptor gamma (Homo sapiens) + Nuclear receptor coactivator 3 (Homo sapiens) (P37231 whole entry, looked up, the tested form may be a part): as the sequence (P37231 whole entry, looked up) above
Sequence of Peroxisome proliferator-activated receptor gamma (Homo sapiens) + Nuclear receptor coactivator 3 (Homo sapiens) (Q9Y6Q9 whole entry, looked up, the tested form may be a part): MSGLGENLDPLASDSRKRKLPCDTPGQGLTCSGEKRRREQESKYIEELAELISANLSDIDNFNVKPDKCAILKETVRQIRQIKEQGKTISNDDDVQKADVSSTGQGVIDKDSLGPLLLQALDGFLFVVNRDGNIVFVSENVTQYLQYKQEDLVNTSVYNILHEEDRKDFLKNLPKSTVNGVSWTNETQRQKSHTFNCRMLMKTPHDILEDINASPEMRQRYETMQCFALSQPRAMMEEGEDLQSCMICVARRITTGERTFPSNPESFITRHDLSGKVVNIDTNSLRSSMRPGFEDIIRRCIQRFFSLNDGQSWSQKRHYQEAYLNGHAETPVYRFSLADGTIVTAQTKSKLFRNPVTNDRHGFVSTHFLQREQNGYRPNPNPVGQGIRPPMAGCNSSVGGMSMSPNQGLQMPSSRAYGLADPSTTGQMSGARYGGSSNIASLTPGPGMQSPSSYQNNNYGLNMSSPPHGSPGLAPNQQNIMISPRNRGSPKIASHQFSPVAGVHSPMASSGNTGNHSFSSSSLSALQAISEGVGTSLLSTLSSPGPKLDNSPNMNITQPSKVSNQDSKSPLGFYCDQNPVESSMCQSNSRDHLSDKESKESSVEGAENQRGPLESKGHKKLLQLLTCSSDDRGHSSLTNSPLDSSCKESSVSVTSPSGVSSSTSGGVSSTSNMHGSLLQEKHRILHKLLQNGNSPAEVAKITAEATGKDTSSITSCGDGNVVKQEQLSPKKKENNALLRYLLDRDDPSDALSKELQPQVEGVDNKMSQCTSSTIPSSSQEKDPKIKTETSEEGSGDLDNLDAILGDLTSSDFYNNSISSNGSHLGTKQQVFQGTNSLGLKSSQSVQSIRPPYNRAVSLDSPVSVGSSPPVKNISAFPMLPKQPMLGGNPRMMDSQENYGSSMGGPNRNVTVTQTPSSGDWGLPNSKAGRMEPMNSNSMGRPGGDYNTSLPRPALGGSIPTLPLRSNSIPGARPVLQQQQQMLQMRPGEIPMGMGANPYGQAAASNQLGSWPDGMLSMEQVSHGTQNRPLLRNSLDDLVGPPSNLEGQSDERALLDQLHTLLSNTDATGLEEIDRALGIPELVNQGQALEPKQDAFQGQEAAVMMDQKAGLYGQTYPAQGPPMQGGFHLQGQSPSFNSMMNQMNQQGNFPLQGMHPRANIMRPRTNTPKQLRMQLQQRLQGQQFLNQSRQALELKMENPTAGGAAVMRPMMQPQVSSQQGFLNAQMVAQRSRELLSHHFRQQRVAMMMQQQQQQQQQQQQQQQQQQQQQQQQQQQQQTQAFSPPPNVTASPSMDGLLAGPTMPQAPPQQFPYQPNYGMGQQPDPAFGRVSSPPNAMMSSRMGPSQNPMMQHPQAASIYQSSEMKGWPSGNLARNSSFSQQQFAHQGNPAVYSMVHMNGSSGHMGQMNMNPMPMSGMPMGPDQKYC
Sequence of Sphingosine 1-phosphate receptor 4 (Homo sapiens) (O95977 whole entry, looked up): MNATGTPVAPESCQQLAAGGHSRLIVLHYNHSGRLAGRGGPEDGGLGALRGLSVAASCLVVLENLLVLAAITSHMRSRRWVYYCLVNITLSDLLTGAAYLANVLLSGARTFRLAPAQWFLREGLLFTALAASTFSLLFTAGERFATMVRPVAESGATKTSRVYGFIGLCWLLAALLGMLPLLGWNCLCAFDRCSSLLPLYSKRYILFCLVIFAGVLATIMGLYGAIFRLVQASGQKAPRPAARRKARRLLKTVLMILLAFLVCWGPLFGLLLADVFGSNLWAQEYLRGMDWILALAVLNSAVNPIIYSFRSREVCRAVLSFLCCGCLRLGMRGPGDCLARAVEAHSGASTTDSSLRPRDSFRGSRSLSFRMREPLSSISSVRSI
Sequence of Photoreceptor-specific nuclear receptor (Homo sapiens) (Q9Y5X4 whole entry, looked up): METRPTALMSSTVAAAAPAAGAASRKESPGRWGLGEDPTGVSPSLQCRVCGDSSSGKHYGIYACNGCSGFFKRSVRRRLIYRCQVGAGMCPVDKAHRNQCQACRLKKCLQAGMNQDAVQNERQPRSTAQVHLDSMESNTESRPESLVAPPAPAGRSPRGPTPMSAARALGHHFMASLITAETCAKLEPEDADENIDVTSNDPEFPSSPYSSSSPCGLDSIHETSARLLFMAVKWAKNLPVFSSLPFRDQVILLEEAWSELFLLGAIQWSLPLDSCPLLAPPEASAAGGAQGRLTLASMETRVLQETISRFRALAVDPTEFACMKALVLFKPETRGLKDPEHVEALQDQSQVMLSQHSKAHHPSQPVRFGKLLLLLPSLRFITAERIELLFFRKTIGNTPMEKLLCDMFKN
Sequence of Sphingosine 1-phosphate receptor 1 (Homo sapiens) (P21453 whole entry, looked up): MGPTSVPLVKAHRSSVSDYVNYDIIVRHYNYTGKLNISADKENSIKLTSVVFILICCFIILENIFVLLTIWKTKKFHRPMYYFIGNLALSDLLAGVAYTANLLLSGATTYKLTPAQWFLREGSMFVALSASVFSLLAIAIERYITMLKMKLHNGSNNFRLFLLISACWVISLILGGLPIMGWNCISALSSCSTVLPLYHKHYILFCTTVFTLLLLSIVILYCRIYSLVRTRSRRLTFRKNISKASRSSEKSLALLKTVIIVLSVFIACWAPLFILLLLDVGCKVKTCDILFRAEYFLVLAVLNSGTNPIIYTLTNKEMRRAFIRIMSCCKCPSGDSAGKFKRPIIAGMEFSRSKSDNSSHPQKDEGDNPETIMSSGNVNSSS
Sequence of Oxysterols receptor LXR-beta (Homo sapiens) (P55055 whole entry, looked up, the tested form may be a part): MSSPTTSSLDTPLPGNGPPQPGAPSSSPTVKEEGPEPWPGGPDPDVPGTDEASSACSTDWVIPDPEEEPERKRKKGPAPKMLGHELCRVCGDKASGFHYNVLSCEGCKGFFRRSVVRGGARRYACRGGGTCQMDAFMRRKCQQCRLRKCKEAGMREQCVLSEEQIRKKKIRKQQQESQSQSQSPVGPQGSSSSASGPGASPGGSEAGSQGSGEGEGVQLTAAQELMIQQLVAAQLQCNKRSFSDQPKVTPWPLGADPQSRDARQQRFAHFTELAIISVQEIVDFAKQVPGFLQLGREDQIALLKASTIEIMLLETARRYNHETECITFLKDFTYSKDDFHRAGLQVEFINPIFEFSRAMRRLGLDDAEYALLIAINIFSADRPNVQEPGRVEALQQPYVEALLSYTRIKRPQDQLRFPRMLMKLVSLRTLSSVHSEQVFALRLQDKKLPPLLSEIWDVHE
Sequence of Bcl-2-like protein 1 (Homo sapiens) (Q07817 whole entry, looked up): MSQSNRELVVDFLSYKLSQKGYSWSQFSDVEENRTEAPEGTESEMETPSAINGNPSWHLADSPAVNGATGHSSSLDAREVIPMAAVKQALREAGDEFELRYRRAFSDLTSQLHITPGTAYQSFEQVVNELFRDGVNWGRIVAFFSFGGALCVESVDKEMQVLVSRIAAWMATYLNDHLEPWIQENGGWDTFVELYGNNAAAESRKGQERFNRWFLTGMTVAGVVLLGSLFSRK

**Q.** Which activation [1] does the source give for `CNC(=S)N1N=C(c2ccccc2)CC1c1ccc(Br)cc1` (centres undefined) here?
**A.** 24.2% (active)

**Q.** What about the activation [2] of the same compound?
**A.** 23.1% (active)

**Q.** And the activation [3]?
**A.** 17.2%

**Q.** What does the source list for `COC(=O)Cn1cc(C(=O)c2cccs2)c2ccccc21`?
**A.** activation [1]: -2.1%; activation [2]: 0.95%; activation [3]: 0.74%

**Q.** `CC(=O)n1c(C=Nc2ccccc2)c(O)c2ccccc21` was tested. Which activation [1] did it give?
**A.** 2.33%

**Q.** What about the activation [2] of the same compound?
**A.** 0.42%

**Q.** What about the activation [3] of the same compound?
**A.** 5.23%

**Q.** And the activation [4]?
**A.** 0.1%

**Q.** What about the activation [5] of the same compound?
**A.** 4.63%

**Q.** `CC(=O)c1sc2nc(SCC(=O)N3CCCCC3)[nH]c(=O)c2c1C` was tested. Which activation [1] did it give?
**A.** 27.4% (active)

**Q.** And the activation [2]?
**A.** 20.8% (active)

**Q.** And the activation [3]?
**A.** 18.3%

**Q.** What about the activation (reported as inhibition) [6] of the same compound?
**A.** 17.4%

**Q.** And the inhibition [7]?
**A.** 21.1% (active)

**Q.** `Cc1cc(C)nc(S/C=C/C(=O)c2ccccc2)n1` was tested. Which inhibition [8] did it give?
**A.** 97.1% (active)

**Q.** What about the inhibition [9] of the same compound?
**A.** 19.6%

**Q.** What does the source list for `CSc1c(SCc2ccccc2)cnn(Cc2ccccc2)c1=O`?
**A.** activation [1]: 34.4% (active); activation [2]: 28.5% (active); activation [3]: 25.9% (active); inhibition [10]: 0.05%; inhibition [11]: -5.91%; inhibition [12]: -3.67%

**Q.** For `Cc1cc(N2C(=O)C(=O)/C(=C(/O)c3ccc(Cl)cc3)C2c2cccc(Br)c2)no1` (centres undefined), which activation [1] is on record?
**A.** 28.1% (active)

**Q.** What about the activation [2] of the same compound?
**A.** 18.8%

**Q.** What about the activation [3] of the same compound?
**A.** 14%

**Q.** `Cc1nc(-c2ccccc2)sc1-c1nc(-c2ccccc2)ncc1S(=O)(=O)c1ccccc1` was tested. Which activation [1] did it give?
**A.** 48.5% (active)

**Q.** What about the activation [2] of the same compound?
**A.** 29.3% (active)

**Q.** What about the activation [3] of the same compound?
**A.** 22.7%

**Q.** For `O=C(Oc1ccccc1)Oc1ccc2c(c1)oc(=O)c1ccccc12`, which activation [1] is on record?
**A.** 27.9% (active)

**Q.** What about the activation [2] of the same compound?
**A.** 16.1%

**Q.** What about the activation [3] of the same compound?
**A.** 19.9%

**Q.** What about the activation (reported as inhibition) [6] of the same compound?
**A.** 1.72%

**Q.** And the inhibition [7]?
**A.** 6.42%

**Q.** Which results are given for `Cn1c(=O)cc(SCC(=O)N2CCCC2)c2cc(Cl)ccc21`?
**A.** activation [1]: 60.1% (active); activation [2]: 41.1% (active); activation [3]: 42% (active)

**Q.** For `CCc1c(C)nc2cc(-c3cccs3)[nH]n2c1=O`, which inhibition [8] is on record?
**A.** 5.18%

**Q.** And the inhibition [9]?
**A.** 12.8%

**Q.** What does the source list for `O=C(CSc1c2c(nc3ccc(Cl)cc13)CCCC2)NCc1ccco1`?
**A.** activation [1]: 19.2%; activation [2]: 15.5%; activation [3]: 14.4%

**Q.** Which activation [1] does the source give for `Cn1c(-c2sc3cc(C(F)(F)F)cnc3c2-c2ccccc2)n[nH]c1=S` here?
**A.** 89.8% (active)

**Q.** And the activation [2]?
**A.** 67% (active)

**Q.** What about the activation [3] of the same compound?
**A.** 53.5% (active)

**Q.** `Cc1ccc(-c2cc(C(=O)NCc3cn(C)nc3C)c3cc(Br)ccc3n2)cc1` was tested. Which activation [1] did it give?
**A.** 25.7% (active)

**Q.** And the activation [2]?
**A.** 15.9%

**Q.** And the activation [3]?
**A.** 16.9%
